Ecoli rRNA inh = inhibitors of bacterial rRNA selective over humanized ribosomes; E. coli WT GFP vs humanized-ribosome RFP mutants, fluorescence, 24 h; hits give low values; DMSO median 0, no signal -100; GFP signal change (wild-type ribosome), % (no concentration beside the values); actives 1.6% (n = 350,000); AID 720706;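 active = significant combined selectivity score with lowered wild-type GFP, culture density cut under 30%, mutant RFP and density less affected; inactive = any of these conditions unmet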
SIRT5 block = blocks human SIRT5 desuccinylation of peptide | actives 1.1% (n = 330,000) | Q9NXA8 | Purified SirT5, succinyl-peptide AMC, trypsin-coupled fluorescence | inhibition, % at 15 µM; in the data active = inhibition above about 15%; inconclusive = no clear call, values can overlap the other calls
Target sequence (Q9NXA8 whole entry, looked up): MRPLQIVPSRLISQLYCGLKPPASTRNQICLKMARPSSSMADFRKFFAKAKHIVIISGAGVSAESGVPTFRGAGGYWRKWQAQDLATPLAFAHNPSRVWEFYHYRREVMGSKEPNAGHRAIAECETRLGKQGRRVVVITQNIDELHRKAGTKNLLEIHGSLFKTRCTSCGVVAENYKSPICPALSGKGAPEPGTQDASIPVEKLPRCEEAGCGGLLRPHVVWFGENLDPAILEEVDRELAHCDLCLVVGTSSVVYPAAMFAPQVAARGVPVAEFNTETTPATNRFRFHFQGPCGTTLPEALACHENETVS
LGR2 inh = inhibitors of bursicon-induced Drosophila LGR2 receptor cAMP signaling; actives 0.35% (n = 380,000); inhibition, % at 9.99 µM; AID 720647; HEK293 LGR2, CRE-luciferase, bursicon-stimulated, 4 h;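 active = drop in luminescence signal, shown as inhibition above about 50% in the replicate tests, limit read from the data, passing the limit was not always enough; inconclusive = probably only some replicates passing the limit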;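 note: agonist challenge used bursicon conditioned medium at about half maximal strength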
PGC1a acetyl inh = lowers PGC1a acetylation signal in U2OS cells | AlphaScreen anti-acetyl-lysine; with virally co-expressed GCN5 acetyltransferase | inhibition, % at 15.6 µM | actives 0.17% (n = 350,000) | AID 651687;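 active = every replicate shows inhibition of at least 40%; inconclusive = mean inhibition at least 40% but some replicate below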;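 note: 0% = neutral control wells and 100% = positive control wells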
EWS-Fli inh = inhibitors of EWS/Fli oncoprotein transcriptional activity | A673 NR0B1-luciferase reporter, viability-normalised | inhibition, % at 12.6 µM | actives 0.67% (n = 350,000) | AID 651661;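 active = mean inhibition of at least 50% after viability correction, with every replicate also passing that limit; inconclusive = mean reaches 50% but only one of two replicates passes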;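 note: firefly luciferase signal divided by Alamar Blue viability fluorescence both relative to DMSO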
PAX8 reporter = inhibitors of PAX8 transcriptional activity in RMG-I cells | AID 652154 | actives 1.2% (n = 360,000) | RMG-I TPO-luciferase reporter, SteadyGlo, 24 h | inhibition, % at 12.6 µM;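 active = mean replicate inhibition at least 60% with every replicate also reaching 60%; inconclusive = only one of the two criteria is met; inactive = mean below 60% and not all replicates reaching 60%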;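 note: luciferase light reporting Pax8 driven TPO promoter activity; plate controls were median of neutral control wells for no effect and mitoxantrone controls for full effect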
DNA binder FP = DNA binding small molecules | shares compounds with EWS-Fli inh | salmon sperm DNA acridine orange fluorescence polarization | AC35, µM (highest dose often 68 µM), without a hit: at the top dose activity change, negative = DNA binding | actives 2% (n = 640) | AID 720586;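 active = fitted curve reaches a 35% signal fall AC35 below twice the sample's top valid tested dose, actives reach about 48 µM in these data; inactive = the rest, including activity in the rising direction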;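 note: lower polarization ratio signals compound binding to DNA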
* = called active by the depositor; u = inconclusive; x = no result shown; ! = not confirmed by another sample. Hits are enriched below; roughly 3.4% of the tested compounds scored in any of these assays.

SMILES | Ecoli rRNA inh | SIRT5 block | LGR2 inh | PGC1a acetyl inh | EWS-Fli inh | PAX8 reporter | DNA binder FP
O=C(C[C@H]1C[C@H]2c3cc(NS(=O)(=O)c4ccc(F)cc4)ccc3O[C@H]2[C@H](CO)O1)NCc1ccc(Oc2ccccc2)cc1 | -8.2 | 12.3 | 22.2 | -11.1 | 54.2* | 99.3* | 5.9%
O=C1Nc2ccccc2/C1=N/N=C/c1cccc(O)c1 | 1.1 | 2.5 | -11.7 | -4.0 | 12.2 | -3.4 | x
C[C@@H]1CN([C@@H](C)CO)C(=O)Cc2cc(NS(C)(=O)=O)ccc2O[C@H]1CN(C)S(=O)(=O)c1ccc(Cl)cc1 | -8.7 | -7.9 | -3.9 | -6.9 | -2.0 | 20.9 | x
C[C@@H]1CN([C@@H](C)CO)S(=O)(=O)c2ccc(C#Cc3ccncc3)cc2O[C@H]1CN(C)S(=O)(=O)c1ccccc1 | -1.8 | 12.2 | 36.2 | -2.5 | 72.6* | x | 5.8%
C[C@H]1CN([C@@H](C)CO)S(=O)(=O)c2ccc(C#Cc3ccncc3)cc2O[C@@H]1CN(C)S(=O)(=O)c1ccccc1 | -5.0 | 8.0 | 11.0 | -15.7 | 53.4* | x | -5.5%
COc1ccc(C(=O)Nc2cccc(OC)c2)cc1 | -4.3 | 1.5 | -28.5 | -3.4 | -26.4 | x | x
N#C/C(=C\c1ccc([N+](=O)[O-])cc1)c1ccccn1 | -21.1 | -2.0 | -11.1 | x | -87.7 | -92.2 | x
COCC(C)n1c(C)cc(C(=O)CSc2ncccn2)c1C (centres undefined) | 8.0 | x | 3.1 | 2.0 | -32.2 | -71.8 | x
CC(=O)Nc1cc(C(=O)NCc2ccco2)ccc1Sc1ccc(F)cc1 | 10.9 | 1.8 | -3.6 | x | 85.0* | 28.4 | -6.7%
COc1ccc(/C=C/C(=O)Nc2ccccc2C(=O)N2CCCC2)cc1 | x | x | x | -0.7 | x | x | x
CC1(CCc2ccccc2)NC(=O)N(CC(=O)N2CC(=O)Nc3ccccc32)C1=O (centres undefined) | 2.2 | -0.7 | 2.1 | 2.2 | 62.0* | 7.1 | -5.6%
O=C1CCC2S/C(=C/Nc3ccc(C(F)(F)F)cc3)C(=O)N12 (centres undefined) | 17.3 | -0.4 | -33.0 | -16.6 | 85.6* | 71.9* | -1.5%
COc1ccc2c3c(n(C)c2c1)[C@H](CO)N(C(=O)Nc1ccc(F)cc1)CC31CCN(S(=O)(=O)c2cccs2)CC1 | -0.8 | 0.5 | 2.7 | 6.0 | 11.8 | x | x
CCNC(=S)N1CCN(c2ccccn2)CC1 | 7.6 | -12.2 | 3.4 | x | -6.9 | -3.4 | x
COc1cccc(-c2ccc3n(c2=O)C[C@H]2[C@H](CO)[C@@H](C(=O)NCCN4CCCCC4)N(C)[C@@H]32)c1 | 4.3 | -5.9 | 1.1 | x | -12.5 | -6.7 | x
c1ccn(-c2ncnc3sc4c(c23)CCCC4)c1 | x | x | x | 5.1 | x | x | x
CCOc1ccccc1CNC(=O)c1ccc(Sc2ccc(Cl)cc2)c(NC(C)=O)c1 | -10.2 | 3.9 | -5.1 | -4.1 | 79.9* | 2.8 | 5.5%
Nc1ccc(Cn2ccc3c4c(N)nc(N)nc4ccc32)cc1 | -56.6 | 1.4 | 27.3 | 21.3 | 69.7* | 69.6* | -0.7%
OC[C@H]1O[C@@H](n2cnc3c(NCc4ccco4)ncnc32)[C@H](O)[C@@H]1O | x | -1.0 | -13.9 | -72.3 | 80.5* | 99.9* | -9.8%
CC(C)[C@H](NC(=O)c1ccccc1)C(=O)OCC(=O)/C=C1/N(C)c2ccccc2C1(C)C | -30.7 | -2.8 | x | 0.8 | 10.1 | 4.8 | x
CN=c1scc(-c2ccccc2F)n1/N=C/c1ccc(O)c(O)c1O | -10.3 | 3.9 | 69.5* | 1.8 | 56.0* | 83.1* | -2.8%
CO[C@@H]1CN(C)C(=O)c2cc(NC(=O)c3ccccc3)ccc2OC[C@H](C)N(C(C)=O)C[C@@H]1C | -1.5 | -2.7 | -6.8 | 1.8 | -2.2 | x | x
CN=c1scc(-c2ccco2)n1/N=C/c1ccc(O)c(O)c1 | -12.3 | -0.5 | -3.0 | 6.2 | 15.1 | -66.0 | x
O=C(Nc1ccccc1F)N1CCCCN2[C@H](CO)[C@H](c3ccc(/C=C/c4ccccc4)cc3)[C@H]2C1 | -58.0 | -8.4 | 4.4 | -14.8 | 76.1* | -4.0 | -8.0%
CN=c1scc(-c2ccccc2F)n1/N=C/c1ccc[nH]1 | -21.6* | 1.0 | 93.3* | 15.5 | 87.2* | 95.6* | -8.2%
SMILES | Ecoli rRNA inh | SIRT5 block | LGR2 inh | PGC1a acetyl inh | EWS-Fli inh | PAX8 reporter | DNA binder FP
C[C@@H]1CN([C@H](C)CO)C(=O)c2cc(NS(=O)(=O)c3ccc(Cl)cc3)ccc2O[C@@H]1CN(C)Cc1ccc(Cl)c(Cl)c1 | 0.5 | 13.6 | 13.8 | -5.5 | 53.2* | -3.4 | 0.3%
CCc1cccc2c(C(=O)CN3C(=O)NC4(CCCCC4)C3=O)c[nH]c12 | 6.2 | -5.9 | -3.5 | x | 51.5* | 50.1 | 8.9%
CCC(C)N(C(=O)CSc1ncnc2sccc12)C1CCS(=O)(=O)C1 (centres undefined) | 3.5 | -1.5 | 6.7 | x | 9.8 | 13.9 | x
COc1ccc2nc(-c3ccc(F)cc3)sc2c1 | -0.6 | x | 91.8* | x | 55.0* | 23.3 | -3.6%
O=C(Nc1ccc(Cl)cc1)N[C@H]1CC[C@H](CCNC(=O)c2cc(Cl)cc(Cl)c2)O[C@@H]1CO | -7.7 | -0.8 | 24.6 | -4.8 | 4.2 | 32.4 | x
COc1cccc(-c2cc(NC=O)c3ncc(-c4ccc(C(C)=O)cc4)n3c2)c1 | x | x | -35.4 | 1.6 | 51.8* | 59.5 | -3.5%
CN1c2ccc(Br)cc2[C@H]2[C@H](CCN2C(=O)C2CCCCC2)[C@H]1CO | -47.6 | 0.8 | 1.7 | 24.0 | -1.0 | -23.3 | x
O=C(N/N=C/c1c[nH]c2ccccc12)c1ccc2c(c1)OCCO2 | 7.0 | 2.5 | -14.4 | -8.4 | -72.7 | -66.8 | x
C[C@H]1CN([C@@H](C)CO)C(=O)c2cc(NS(=O)(=O)c3ccc(Cl)cc3)ccc2O[C@H]1CN(C)Cc1ccc(Cl)c(Cl)c1 | 3.7 | 22.8* | 14.8 | -5.2 | 60.6* | 80.6* | -18.1%
COc1ccc(/C=C/C(=O)c2ccc(C(=O)/C=C/c3ccc(OC)c(OC)c3)cc2)cc1OC | 8.4 | -14.9 | 7.1 | -4.8 | 61.8* | 24.6 | -23.1%
Cc1cc(Br)ccc1N=C1C(=O)Nc2ccccc21 | 0.1 | -0.3 | 14.2 | -7.7 | 55.1* | 10.3 | -2.4%
C[C@@H]1CN([C@@H](C)CO)C(=O)c2cccc(NS(=O)(=O)c3ccc(F)cc3)c2O[C@@H]1CN(C)Cc1ccc(C(=O)Nc2ccccc2N)cc1 | -5.6 | 0.4 | -3.8 | -42.1 | 55.3* | x | -8.2%
C[C@@H]1CCCCO[C@@H](CN(C)C)[C@H](C)CN([C@@H](C)CO)C(=O)c2cc(NS(=O)(=O)c3cccs3)ccc2O1 | 1.6 | 0.1 | 11.8 | 5.4 | -12.5 | -19.8 | x

Screening data from PubChem.
